According to PubChem BioAssay (EPA / NIEHS):
Results filed as inconclusive are left out. The source made the active and inactive calls. How the source made its calls: active means hit-call score of the fitted dose curve at least 0.9, where 1 is the maximum; inconclusive means response in the unintended direction; inactive means score below 0.9.

Experiment: ACEA_AR_agonist_AUC_viability: ACEA Biosciences xCELLigence Real-Time Cell Analysis on Androgen Receptor Agonism for Viability (AID 2283775);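 on AC50: viability read 80 hours after compound addition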
Procedure, shortened: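 Read-out is area under the impedance curve at 80 h post-dose in 22Rv1 cells, with DMSO as baseline and signal loss taken as reduced viability. Compounds ran in duplicate from 100 uM final.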

SMILES	outcome	AC50
Cc1ccc(O)cc1	inactive	
O=c1[nH]c2ccc(S(=O)CCN3CCC(Cc4ccc(F)cc4)CC3)cc2o1 (centres undefined)	inactive	
CC(C)CC(C)(O)C#CC(C)(O)CC(C)C (centres undefined)	inactive	
COCCOc1cc2cc(C(=O)NC3CCN(C(C)C)CC3)n(CC(=O)Nc3ccc(Cl)cn3)c2cn1		40.9 µM (active)
COc1cccc(-c2ccc(/C=C\CN3CCCCCC3)cc2Cl)c1		62.7 µM (active)
CC(C)CCO	inactive	
Cc1c(-c2cccnc2)c2ccccc2n1CCCCC(=O)O		24.1 µM (active)
CCN(C(=O)c1cc(C)cc(OC[C@H](C)Nc2ccncc2)c1)C(C)C		33.8 µM (active)
Fc1ccccc1[C@@H](F)COC1CCC(Nc2ncnc3[nH]ncc23)CC1 (some centres undefined)		63.2 µM (active)
C1N2CN3CN1CN(C2)C3	inactive	
O=C1CCC(N2C(=O)c3ccccc3C2=O)C(=O)N1 (centres undefined)	inactive	
CNCc1ccc(NC(=O)c2c[nH]c3c2C(=O)CCC3)cc1		50 µM (active)
CC[C@H]1CC[C@H](NCc2cc3c(cc2OC)[C@H]2C[C@H]2C(=O)N3C)[C@H](c2ccccc2)N1		17.5 µM (active)
Cn1c(=O)c2c(ncn2C)n(C)c1=O	inactive	
CC1(C)C(=O)N(Br)C(=O)N1Br	inactive	
COc1ccc2sc(C(=O)Nc3nnn[nH]3)c(OC(C)C)c2c1		9.32 µM (active)
CCCCCCCCO	inactive	

Experiment: ACEA_AR_antagonist_AUC_viability: ACEA Biosciences xCELLigence Real-Time Cell Analysis on Androgen Receptor Antagonism for Viability (AID 2283776);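 further: area under impedance growth curve at 80 h after dosing as viability; hits lower the growth signal relative to DMSO meaning cytotoxicity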
Procedure, shortened: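 22Rv1 human prostate cancer cells were seeded on electrode plates, monitored overnight, then exposed to eight 1:4 dilutions from 100 uM final. Impedance-based growth kinetics at 80 h gave an AUC viability endpoint normalized to DMSO.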

SMILES	outcome	AC50
Cn1c(=O)cc(Oc2ccc(F)cc2F)c2cnc(NCC(C)(C)O)nc21	inactive	
CCCCC(CC)COC(=O)c1ccc(C(=O)OCC(CC)CCCC)cc1 (centres undefined)	inactive	
Cc1ccc(O)cc1	inactive	
O=c1[nH]c2ccc(S(=O)CCN3CCC(Cc4ccc(F)cc4)CC3)cc2o1 (centres undefined)	inactive	
O=C(O)c1cc(N=Nc2ccc(S(=O)(=O)Nc3ccccn3)cc2)ccc1O	inactive	
CC(C)CC(C)(O)C#CC(C)(O)CC(C)C (centres undefined)	inactive	
COCCOc1cc2cc(C(=O)NC3CCN(C(C)C)CC3)n(CC(=O)Nc3ccc(Cl)cn3)c2cn1		45 µM (active)
COc1cccc(-c2ccc(/C=C\CN3CCCCCC3)cc2Cl)c1		45.2 µM (active)
CC(C)CCO	inactive	
CC(C)CCCCCCOC(=O)c1ccc(C(=O)OCCCCCCC(C)C)c(C(=O)OCCCCCCC(C)C)c1	inactive	
Cc1c(-c2cccnc2)c2ccccc2n1CCCCC(=O)O		22.8 µM (active)
COCCOCCOCCOC		24.2 µM (active)
CCN(C(=O)c1cc(C)cc(OC[C@H](C)Nc2ccncc2)c1)C(C)C		11.2 µM (active)
CC(=O)OC[C@H]1O[C@@](COC(C)=O)(O[C@H]2O[C@H](COC(C)=O)[C@@H](OC(C)=O)[C@H](OC(C)=O)[C@H]2OC(C)=O)[C@@H](OC(C)=O)[C@@H]1OC(C)=O	inactive	
Nc1cccc(N)c1	inactive	
Fc1ccccc1[C@@H](F)COC1CCC(Nc2ncnc3[nH]ncc23)CC1 (some centres undefined)		50 µM (active)
C1N2CN3CN1CN(C2)C3	inactive	
CCCC(=O)OCC	inactive	
O=C1CCC(N2C(=O)c3ccccc3C2=O)C(=O)N1 (centres undefined)	inactive	
CNCc1ccc(NC(=O)c2c[nH]c3c2C(=O)CCC3)cc1		67 µM (active)
CCOC(=O)CC(CC(=O)OCC)(OC(C)=O)C(=O)OCC	inactive	
CC[C@H]1CC[C@H](NCc2cc3c(cc2OC)[C@H]2C[C@H]2C(=O)N3C)[C@H](c2ccccc2)N1		18.2 µM (active)
O=C(O)c1cccc(Oc2ccccc2)c1	inactive	
Cn1c(=O)c2c(ncn2C)n(C)c1=O	inactive	
CC1(C)C(=O)N(Br)C(=O)N1Br	inactive	
COc1ccc2sc(C(=O)Nc3nnn[nH]3)c(OC(C)C)c2c1		12.9 µM (active)
CCCCCCCCO	inactive	
